Screening data: PubChem BioAssay, University of Kansas High Throughput Screening Laboratory
In the library only some 3.6% were active in any assay of this set; here they are far more common.
Pf apPOL inh = Pf-apPOL inhibitors, biochemical, fluorescence; AID 1794808, 2022; actives 0.25% (n = 210,000); inhibition, % at 10 µM; Recombinant Pf-apPOL, molecular beacon fluorescence, 1.5 h; Plasmodium falciparum apicoplast DNA polymerase (apPOL)
mHTT-CaM PPI inh = mutant huntingtin-calmodulin interaction inhibitors – biochemical, AlphaScreen, primary screen | P42858 | AlphaScreen His-mHTT/GST-CaM binding, luminescence | inhibition, % at 15 µM | actives 3.6% (n = 190,000)
A number is an active result; - = inactive; . = no result given. Rule as the data show it: active = inhibition above about 50%; inactive = the rest.

SMILES | Pf apPOL inh | mHTT-CaM PPI inh
N#COc1ccc(Nc2ccc(OC#N)cc2)cc1 | - | 95
CCCn1c(NC(=O)c2ccco2)nc2ccccc21 | - | -
O=[N+]([O-])c1cc(F)c(N2CCCCCC2)cc1N1CCCC1 | - | 72
COc1ccc(CNC(=O)c2cncc(Br)c2)cc1 | - | -
COc1ccc(C2=NN(C(=O)CN3CCN(C)CC3)C(c3cccc(F)c3)C2)cc1 (configuration not stated) | - | 54
COc1cccc(-c2nc(C3CCN(C(=O)Cc4ccccc4C)CC3)no2)c1 | - | -
COc1cc(OC)c(NC(=O)COc2cc(C)ccc2C)cc1Cl | - | -
CC(C)Oc1ccc(CNC(=O)CCC(=O)N2Cc3cccn3-c3ccccc32)cc1 | - | -
Cc1cccc(NC(=O)C(=O)NCc2ccccn2)n1 | - | -
O=C1CSC(c2ccccc2)N1c1ccccc1 (configuration not stated) | - | -
CCC(C)NC(=O)C1CCN(c2cccc(C)c2C)C1=O (configuration not stated) | - | -
Cc1ccccc1-n1nc2c(c1NC(=O)/C=C/c1ccccc1)CSC2 | - | 81.0
CCOc1ccc(CN2CCc3nc(N4CCC(C)CC4)ncc3C2)cc1 | - | -
CC(C)NC(=O)c1cnn2c1NC(c1ccc(Br)cc1)CC2C(F)(F)F (configuration not stated) | - | -
O=C(CSc1ccccn1)Nc1ccc(Br)cc1 | - | -
CC1=NN(c2ccc(C)c(Cl)c2)C(=O)C1 | - | 91
COc1ccc(-c2cc(-c3c(O)c(OC)c4occc4c3OC)[nH]n2)cc1OC | - | 86
O=C(Nc1ccc(F)cc1)N1CCC(CCOc2ccncc2)CC1 | - | -
Cc1cc([N+](=O)[O-])ccc1N=Cc1c(C)[nH]n(-c2cccc(Cl)c2)c1=O | - | -
CC1(C)C2CCC1(C)C(OCC(O)CN1CCN(c3ccccc3)CC1)C2 (configuration not stated) | - | 51.7
Cc1cc([N+](=O)[O-])nn1CC(=O)Nc1cc(C(F)(F)F)ccc1Cl | - | -
CC(C)(C)NC(=O)Nc1nnc(SCC(=O)Nc2nc3ccccc3s2)s1 | - | -
Cc1ccc(N=CC=C2OC(C)(C)C(C)(C)O2)cc1 | - | 56.0
Cc1ccccc1NC(=O)CSc1nc(N)c(C#N)c(-c2cccs2)c1C#N | - | -
COc1ccc(N(CC(=O)N2CCCCCC2)S(=O)(=O)c2ccccc2)cc1Cl | - | -
SMILES | Pf apPOL inh | mHTT-CaM PPI inh
CC1=C(C)C(=NS(=O)(=O)c2ccccc2)C=CC1=O | - | -
CCc1cc(C(=O)N2CCCCC2)nc2cc(-c3cccs3)nn12 | - | -
O=C(CCC1CCCC1)N1CCC(N2CCC(C(=O)N3CCCCC3)CC2)CC1 | - | -
CCOc1ccccc1C(=O)NCC(O)c1ccc(C)o1 (configuration not stated) | - | -
O=C1CC(c2ccccc2)CC2=C1C(c1ccc(F)c(Br)c1)Nc1ccccc1N2 (configuration not stated) | - | 59
COc1ccc(Oc2ccc(C(F)(F)F)cc2NC(=O)c2nccnc2C(=O)O)cc1 | - | .
COc1cccc(CC(=O)N2CCc3c(c(C(=O)NCc4ccc(F)cc4)nn3C)C2)c1 | - | 69.0
Cc1ccc(-c2nc(C(=O)Nc3cc(C)on3)c3n2CCCCC3)cc1 | - | -
Cc1ccc(C)n1-c1ccc(C(=O)NN)c(Cl)c1 | - | -
N#CC1=C(N)Oc2cc(N)ccc2C1c1ccc(Cl)cc1 (configuration not stated) | - | -
O=C(NCC1CCCO1)c1cc2n(n1)C(C(F)(F)F)CC(c1ccc(Cl)c(Cl)c1)N2 (configuration not stated) | - | 54.0
CCC(=O)Nc1ccc2oc(-c3cccc(I)c3)nc2c1 | - | -
O=C1C(Nc2ccccc2)=C(N2CCCCC2)C(=O)c2ccccc21 | - | -
CCN(CC)S(=O)(=O)c1ccc(C(=O)Nc2nnc(-c3cccs3)o2)cc1 | - | -
O=[N+]([O-])c1ccccc1CNc1ccc(F)c(F)c1 | - | -
Cc1ccccc1/C=C1\C(=O)Nc2ccc(Br)cc21 | - | 97
O=[N+]([O-])c1ccccc1CN1CCOCC1 | - | -
Cc1ccc(C(C)C)c(OCCCn2c(CO)nc3ccccc32)c1 | - | 65
Cc1ccc(-c2noc(CSc3nc(C)cc(=O)[nH]3)n2)cc1 | - | -
Cc1cccc(NC(c2ccccn2)c2ccc3ccc(C)nc3c2O)n1 (configuration not stated) | - | 99
COc1ccc(-n2nc3c(c2NC(=O)/C=C/c2ccccc2)CSC3)cc1 | - | 52.0
Cc1ccc(CN2CCc3nc(N4CCC(C)CC4)ncc3C2)cc1 | - | -
